Consider 14 compounds from PubChem BioAssay (NCI).

About 79,000 compounds went through this panel and 15% of them were active in at least one assay; those are over-represented in the sample as a whole. A number with no mark means an inactive call. Calls of active or inactive are those of the source. Cut-off read from the data, not from the text of the source: active = growth inhibition above about 70%; inactive = the rest.

The nature of this experiment: NCI Yeast Anticancer Drug Screen. Data for the cln2 rad14 strain (AID 165).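 Note: 0% = growth equal to vehicle treated cultures.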 The conditions noted are these: S. cerevisiae cln2 rad14 strain, stronger effect = higher value. As for the experimental part: Growth inhibition of yeast strains with defined genetic alterations is measured as a screen for potential anti-cancer activity. Selected strains with alterations in DNA damage repair or cell cycle control were exposed to compounds and growth inhibition was measured relative to vehicle treated controls. The strain used in this assay is cln2 rad14

[1] abbreviates: at 5.0 µM (retest, dose inferred, filed as 0.5).
Where [2] appears, read: at 50.0 µM (retest, dose inferred, filed as 5.0).

As for `NS(=O)(=O)c1ccc(NC(=S)/N=C\C(C(=O)c2ccccc2)=C(\O)c2ccccc2)cc1`, the growth inhibition was -19% under setting [1], -18% under setting [2] and 41.5% (at 50.0 µM).
As to `OCC(O)C(O)C(O)C(O)C(O)C(/C=N/Nc1ccccc1)=N/Nc1ccccc1` (configuration not stated), the growth inhibition was 0% under setting [1], 71% (active) under setting [2] and 31.1% (at 50.0 µM).
The matching figures for `O=C(O)c1ccccc1Cc1ccc2c(c1)Cc1ccccc1-2`: -19%, 88% (active) and 71.2% (active).
The corresponding values for `Nc1ccc2nc3c(nc2c1)C(=O)c1ccccc1-3` are 32%, 90% (active) and 83% (active).
In the case of `Cc1ccc(C(=Nc2ccccc2)N=P(c2ccccc2)(c2ccccc2)c2ccccc2)cc1`, the growth inhibition is 39% under setting [1], 99% (active) under setting [2] and 89.5% (active) (at 50.0 µM).
The matching figures for `CCCCCCCCC1CCNCC1`: 33%, 38% and 72.5% (active).
Turning to `CCCCCCCCCC(=O)NN=C(C)C`, the growth inhibition was -67% under setting [1], 81% (active) under setting [2] and 88.2% (active) (at 50.0 µM).
The corresponding values for `CC(=O)OCC1(O)OCC(OC(C)=O)C(OC(C)=O)C1OC(C)=O` (configuration not stated) are 27%, -36% and -2.65%.
As to `CCc1ccccc1NC(=O)C1=C(C)NC(C)=C(C(=O)Nc2c(CC)cccc2CC)C1c1ccc2c(c1)OCO2` (configuration not stated), the growth inhibition reads like this: under setting [1], 15%; under setting [2], 15%; (at 50.0 µM) 85.8% (active).
Regarding `CC1CCC(C(C)C2C(O)CC3C4CC=C5CC(O)CCC5(C)C4CCC32C)NC1` (configuration not stated), the growth inhibition under setting [1] is 3%, the growth inhibition under setting [2] was 23% and the growth inhibition (at 50.0 µM) was 23.8%.
As for `O=C(NCCN1CCN2Cc3[nH]c4ccccc4c3CC2C1)c1ccc(Cl)cc1` (configuration not stated), the growth inhibition runs as follows: under setting [1], 27%; under setting [2], 72% (active); (at 50.0 µM) 55.6%.
The corresponding values for `Cc1c[n+](=O)c2ccccc2n1[O-]` are 8%, 1% and 70.8% (active).
Regarding `CN(C)c1ccc(C(=C2C=CC(=[N+](C)C)C=C2)c2ccc(N(C)C)cc2)cc1` (tested in a mixture with another compound), the growth inhibition reads like this: under setting [1], 99% (active); under setting [2], 95% (active); (at 50.0 µM) 87.7% (active).
Regarding `O=C1c2ccccc2C(c2ccccc2)(c2ccccc2)N1c1ccccc1`, the growth inhibition is 18% under setting [1], 69% under setting [2] and 91.3% (active) (at 50.0 µM).
